The panel holds about 83,000 compounds, 20% with a hit somewhere; the sample as a whole holds those more often.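 How to read the values: 0–100, growth inhibition (40 = 60% inhibited); 0, no net growth; -100 to 0, cell death (-40 = 40% of starting cells died; -100 = all dead).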 A number with no mark means an inactive call. Calls of active or inactive are those of the source. How the source made its calls: active means growth percent below 10; inactive means the rest.

Experiment in all cases: NCI-60 one-dose screen, 48 h (100 = growth as untreated, 0 = no growth, -100 = all killed)
Holding throughout (conditions): 10 µM

Assay [1] deals with K-562 leukemia.
In assay [2] the test system is MALME-3M melanoma.
Assay [3] deals with MDA-MB-231 breast.
The subject of assay [4] is RXF 393 renal.
For assay [5], the system named is SF-268 CNS.
In assay [6] the test system is SF-295 CNS.
In assay [7] the test system is SF-539 CNS.
For assay [8], the system named is UACC-257 melanoma.
Assay [9] relates to M14 melanoma.
Assay [10] concerns HCT-15 colon.

As for `CC1(C)N=C(N)N=C(N)N1c1ccc(CCc2ccccc2)c(Cl)c1`, the growth was 11.2% in [1]; 43.3% in assay [2]; 39.7% in [3]; 44% in [4]; 21.1% in [5]; 17.7% in assay [6]. The growth in [7] was 21.8%; in [8] it was 3.1% (active); in assay [9], 20.5%; in assay [10] it was 39.7%.

With `Fc1ccc2nc(-c3nc(-c4ccccc4)n4ccccc34)[nH]c2c1`, the growth is 8.58% (active) in [1]; -57.7% (active) in [2]; -3.47% (active) in assay [3]; -25.7% (active) in assay [4]; -38.6% (active) in assay [5]; -28% (active) in [6]. The growth was 27.3% in assay [7], -17.4% (active) in [8], 27.7% in [9] and 20.4% in assay [10].

As for `CC/C(C)=C(\C)C(=O)O`, the growth in [1] is 100%; in [2], 99.7%; in assay [3] it was 111%; in assay [4], 110%; in assay [5], 105%; in assay [6], 94.7%. In addition, the growth in assay [7] was 104%; in [8] it was 91.7%; in assay [9], 104%; in assay [10], 107%.

As for `COc1cc2nc(Nc3cccc(C(=O)O)c3)nc(N)c2cc1OC`, the growth in assay [1] was 108%; in assay [2], 111%; in assay [3] it was 86.8%; in assay [4] it was 106%; in [5], 95.3%; in assay [6] it was 96.4%. Also, the growth in [7] was 97%; in assay [8], 97.5%; in assay [9], -45.1% (active); in assay [10] it was 102%.

On to `COc1ccc(/C=C/C(C)=N/OCC(=O)O)cc1`, for which the growth is 99.9% in assay [1]; 96.7% in assay [2]; 120% in [3]; 101% in [4]; 107% in assay [5]; 100% in assay [6]. The growth in assay [7] was 101%; in assay [8], 112%; in assay [9], 100%; in [10], 102%.

Consider `COc1ccc(S(=O)(=O)NCCCNc2nccc(-c3c(-c4ccc(F)cc4)nc4sccn34)n2)cc1`, for which the growth in assay [1] is 17.6%; in [2] it was 57.7%; in assay [3], 75.4%; in [4] it was 68.1%; in [5], 50.6%; in [6], 45.7%. In addition, the growth was 93.7% in [7], 67.7% in [8], 57.3% in assay [9] and 57.2% in [10].

`COc1ccc(-c2nc(-c3nc4cc(Cl)c(Cl)cc4[nH]3)c3ccccn23)cc1`: the growth was 59.8% in assay [1]; 18% in [2]; -18.3% (active) in assay [3]; -39.4% (active) in [4]; 21% in assay [5]; 13.9% in assay [6]. The growth is 8.32% (active) in assay [7], 63.6% in assay [8], 70.1% in [9] and 76.7% in assay [10].

In the case of `COc1ccc(/C=C2/CN(C(=O)c3ccc(C)cc3)C/C(=C\c3ccc(OC)cc3)C2=O)cc1`, the growth in assay [1] was 23.7%; in assay [2] it was 91.4%; in assay [3], 87.1%; in assay [4], 92.3%; in assay [5] it was 87.4%; in assay [6], 85.2%. In addition, the growth is 102% in assay [7], 98.1% in [8], 69.4% in [9] and 91.3% in [10].

For the molecule `CCOC(=O)C1(CC(C)C)CCOC1=O` (stereo not given), the growth in assay [1] is 97.8%; in assay [2], 101%; in assay [3], 109%; in assay [4], 118%; in assay [5], 98.7%; in [6] it was 99.5%. Besides, the growth in [7] was 97.7%; in assay [8] it was 97.7%; in assay [9] it was 106%; in [10], 96.7%.

For `CCC(=O)N1C/C(=C/c2ccc(Cl)cc2)C(=O)/C(=C/c2ccc(Cl)cc2)C1`, the growth in assay [1] is 1.74% (active); in assay [2], -66.2% (active); in [3], -22% (active); in assay [4], -94% (active); in assay [5] it was -30.4% (active); in [6], -35.8% (active). Further, the growth in [7] was -64.7% (active); in assay [8] it was -40.3% (active); in [9] it was -61.9% (active); in [10], 0.422% (active).

On to `O=C1/C(=C\c2ccc(F)cc2)CN(C(=O)c2ccccc2F)C/C1=C\c1ccc(F)cc1`, for which the growth in assay [1] is -0.921% (active); in assay [2] it was -55.2% (active); in [3], -38.7% (active); in assay [4] it was -83.2% (active); in assay [5] it was 0.452% (active); in assay [6], -30.7% (active). The growth in [7] was 0.221% (active); in [8], -28.2% (active); in [9], -48.4% (active); in assay [10], -16.3% (active).

For the molecule `Nc1nc(N=Nc2ccc(O)cc2)cc(=O)[nH]1`, the growth is 106% in assay [1]; 96.4% in [2]; 98.7% in assay [3]; 74.4% in [4]; 111% in assay [5]; 94.9% in assay [6]. Also, the growth in [7] was 96.6%; in assay [8] it was 112%; in [9], 101%; in assay [10], 101%.

For the molecule `O=C(CCCCC(=O)Nc1ccc2c(c1)/C(=C/c1ccc[nH]1)C(=O)N2)NO`, the growth in assay [1] is 85%; in assay [2] it was 17.5%; in assay [3], 94.4%; in assay [4], 76.8%; in assay [5] it was 76.2%; in assay [6], 102%. For the same molecule, the growth is 81.1% in [7], 70.6% in [8], 58.6% in assay [9] and 96.2% in assay [10].

Consider `O=C(Nc1cccc(-n2cc(-c3ccncc3)c(-c3ccc(O)c(Cl)c3)n2)c1)c1ccc(N2CCOCC2)c(C(F)(F)F)c1`, for which the growth was 3.17% (active) in assay [1]; 21.3% in assay [2]; -30.5% (active) in assay [3]; -8.59% (active) in assay [4]; 63.2% in assay [5]; -39.7% (active) in [6]. Further, the growth in assay [7] is -28% (active); in assay [8] it was 60.1%; in [9], 36.8%; in assay [10], 16.6%.

(Values after PubChem BioAssay (NCI).)
